Several values for one entry are separate records, joined by “and”; a condition that tells them apart may be missing. Equal entries are not always repeated. Results filed as inconclusive are left out. Some compounds were tested as several samples or in several runs, with calls that do not always agree. Activity calls are given as the source filed them. Unless noted, calls follow the shape of the full dose curve.
Legend:
[1] = qHTS assay to identify small molecule antagonists of the sonic hedgehog signaling (Shh) pathway (AID 1259369); also: nearly all actives have a fitted effect of over 45% in size; also: potency is read from the fitted curve at half-maximal effect
In short: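 For antagonist detection, the reporter line received test compounds together with conditioned medium, incubated 24hr at 37 C, 5% CO2, then luminescence was recorded following 30min room-temperature luciferase reagent incubation.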

[2] = target: Estrogen receptor beta (Homo sapiens) (UniProt Q92731); experiment: qHTS assay to identify small molecule agonists of the estrogen receptor beta (ER-beta) signaling pathway (AID 1259377; active = well fitted activation curve with a large enough effect in the signal ratio in the repeat runs, not every such curve was filed as active; the % refers to the signal ratio; also: potency is read from the fitted curve at half-maximal effect)
In short: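 Measured by fluorescence intensity from a B/G FRET beta-lactamase substrate (2 h, room temperature) in ER-beta-UAS-bla HEK293T cells treated with DMSO-dissolved compounds for 16 hr at 37C and 5% CO2.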

[3] = target: Estrogen receptor beta (Homo sapiens) (UniProt Q92731); experiment: qHTS assay to identify small molecule antagonists of the estrogen receptor beta (ER-beta) signaling pathway (AID 1259378; active = well fitted inhibition curve with a large enough effect in the signal ratio in the repeat runs, not every such curve was filed as active; the % refers to the signal ratio; also: potency is read from the fitted curve at half-maximal effect)
In short: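 ER-beta-UAS-bla HEK293T cells in 2% charcoal-stripped FBS medium treated with compound plus 1nM final 17-beta-estradiol for 16 hr at 37C. Beta-lactamase reporter read by FRET substrate fluorescence after 2 hours at room temperature.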

[4] = qHTS assay to identify small molecule agonists of the estrogen receptor beta (ER-beta) signaling pathway - cell viability counter screen (AID 1259380; active = well fitted curve in the direction sought with a large enough effect in the repeat runs; an effect the other way counts as inactive or inconclusive; also: nearly all actives have a fitted effect of over 30% in size; also: potency is read from the fitted curve at half-maximal effect)
In short: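 CellTiter-Glo read, 30 min RT, same wells as bla assay; cells ER-beta-UAS-bla HEK293T; 16 hr compound, 37C; medium 2% charcoal-stripped FBS.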

[5] = qHTS assay to identify small molecule antagonists of the estrogen receptor beta (ER-beta) signaling pathway - cell viability counter screen (AID 1259382; active = well fitted curve in the direction sought with a large enough effect in the repeat runs; an effect the other way counts as inactive or inconclusive; also: nearly all actives have a fitted effect of over 55% in size; also: potency is read from the fitted curve at half-maximal effect)
In short: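 In this multiplexed counter screen, cells were seeded at 2,000 per well in medium with 2% charcoal-stripped FBS and incubated 6 hr before compound and 1nM final E2 were added. Sixteen hours later, ATP-based luminescence reported viability.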

[6] = qHTS assay to identify small molecule agonists of the androgen receptor (AR) signaling pathway in the presence of an antagonist - cell viability counter screen (AID 1259379; active = well fitted curve in the direction sought with a large enough effect in the repeat runs; an effect the other way counts as inactive or inconclusive; also: nearly all actives have a fitted effect of over 25% in size; also: potency is read from the fitted curve at half-maximal effect)
In short: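 Seed MDA-kb2 at 3,000 cells/well; incubate 5 hr, 37C, 0% CO2. Add nilutamide to 3.0uM final, then pin compounds at 15 concentrations. Incubate 16 hr. Add CellTiter-Fluor at 15 hr, read fluorescence after 1 hr.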

[7] = qHTS assay to identify small molecule agonists or antagonists of the thyroid stimulating hormone receptor (TSHR) signaling pathway - wild type cell line counter screen (AID 1259384)
In short: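 Wild-type Hek293 cells, 800/well, 18 h at 37C, then compound with Ro20-1724 for 30 min RT. cAMP by HTRF (cAMP-d2/anti-cAMP cryptate), 1 h RT, fluorescence read. 15 concentrations, triplicates.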

[8] = target: Thyrotropin receptor (Homo sapiens) (UniProt P16473); experiment: qHTS assay to identify small molecule antagonists of the thyroid stimulating hormone receptor (TSHR) signaling pathway (AID 1259385); also: nearly all actives have a fitted effect of over 20% in size; also: potency is read from the fitted curve at half-maximal effect
In short: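 TSHR-HEK293 cells (800/well) plated 18 h, then compounds with Ro20-1724 and TSH at 1.5 ng/mL final, 30 min at room temperature. cAMP quantified by HTRF (cAMP-d2/anti-cAMP-cryptate, 1 h); 15 concentrations in triplicate.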

[9] = target: Estrogen receptor (Homo sapiens) (UniProt P03372); experiment: qHTS assay to identify small molecule agonists of the estrogen receptor alpha (ER-alpha) signaling pathway in the presence of an antagonist (AID 1259383); also: top concentration of the series differs between compounds; nearly all actives have a fitted effect of over 15% in size
In short: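 Stably transfected VM7Luc4E2 reporter cells, kept 5 days in charcoal-stripped serum, received ICI-182,780 at 10.0nM final before compound addition. Following 22hr incubation at 37C and 5% CO2, luciferase signal was read by luminescence.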

[10] = target: Androgen receptor (Homo sapiens) (UniProt P10275); experiment: qHTS assay to identify small molecule agonists of the androgen receptor (AR) signaling pathway in the presence of an antagonist (AID 1259381); also: nearly all actives have a fitted effect of over 15% in size
In short: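 Test compounds at 15 concentrations were incubated for 16hr with MDA-kb2 reporter cells in presence of 3.0uM nilutamide (final). Signal: ONE-Glo luciferase luminescence.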

Measured: Potency

Androgen receptor (Homo sapiens), sequence (P10275 whole entry, looked up): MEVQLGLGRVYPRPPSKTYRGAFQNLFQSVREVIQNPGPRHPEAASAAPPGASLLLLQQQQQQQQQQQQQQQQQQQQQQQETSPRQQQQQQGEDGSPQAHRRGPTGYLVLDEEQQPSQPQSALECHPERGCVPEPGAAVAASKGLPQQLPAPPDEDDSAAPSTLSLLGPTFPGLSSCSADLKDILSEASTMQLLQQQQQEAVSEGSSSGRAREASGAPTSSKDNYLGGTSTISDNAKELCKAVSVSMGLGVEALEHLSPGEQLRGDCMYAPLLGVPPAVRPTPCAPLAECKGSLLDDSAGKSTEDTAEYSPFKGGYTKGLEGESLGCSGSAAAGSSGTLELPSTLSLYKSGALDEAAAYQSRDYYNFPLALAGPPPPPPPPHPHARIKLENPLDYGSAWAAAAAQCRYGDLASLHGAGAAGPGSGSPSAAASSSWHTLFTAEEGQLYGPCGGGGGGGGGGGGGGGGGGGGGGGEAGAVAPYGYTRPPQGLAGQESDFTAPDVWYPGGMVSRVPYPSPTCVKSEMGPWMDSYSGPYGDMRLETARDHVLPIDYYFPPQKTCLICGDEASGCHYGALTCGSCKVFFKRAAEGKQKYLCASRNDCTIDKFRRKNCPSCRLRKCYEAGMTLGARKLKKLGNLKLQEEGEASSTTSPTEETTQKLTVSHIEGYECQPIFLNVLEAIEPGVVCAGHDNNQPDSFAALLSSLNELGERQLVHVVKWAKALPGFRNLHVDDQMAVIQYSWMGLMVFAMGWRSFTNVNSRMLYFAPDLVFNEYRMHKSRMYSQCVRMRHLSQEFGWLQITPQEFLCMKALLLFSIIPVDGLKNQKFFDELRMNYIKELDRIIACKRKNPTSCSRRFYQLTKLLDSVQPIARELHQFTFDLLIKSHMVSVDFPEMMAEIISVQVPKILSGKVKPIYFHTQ
Estrogen receptor beta (Homo sapiens), sequence (Q92731 whole entry, looked up): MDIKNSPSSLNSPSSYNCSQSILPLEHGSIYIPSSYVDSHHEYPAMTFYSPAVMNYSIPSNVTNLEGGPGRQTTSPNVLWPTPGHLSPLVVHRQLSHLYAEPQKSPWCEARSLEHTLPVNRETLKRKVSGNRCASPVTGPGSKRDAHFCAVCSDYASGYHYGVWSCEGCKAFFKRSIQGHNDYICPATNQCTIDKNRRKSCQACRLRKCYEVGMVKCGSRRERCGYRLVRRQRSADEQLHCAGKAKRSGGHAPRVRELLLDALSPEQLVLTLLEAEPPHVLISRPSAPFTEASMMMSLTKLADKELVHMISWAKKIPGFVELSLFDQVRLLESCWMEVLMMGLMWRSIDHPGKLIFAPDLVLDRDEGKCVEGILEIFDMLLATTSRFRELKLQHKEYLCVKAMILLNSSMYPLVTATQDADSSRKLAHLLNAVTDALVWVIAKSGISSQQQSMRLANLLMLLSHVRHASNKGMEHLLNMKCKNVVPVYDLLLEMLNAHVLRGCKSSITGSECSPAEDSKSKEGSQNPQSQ
Estrogen receptor (Homo sapiens), sequence (P03372 whole entry, looked up): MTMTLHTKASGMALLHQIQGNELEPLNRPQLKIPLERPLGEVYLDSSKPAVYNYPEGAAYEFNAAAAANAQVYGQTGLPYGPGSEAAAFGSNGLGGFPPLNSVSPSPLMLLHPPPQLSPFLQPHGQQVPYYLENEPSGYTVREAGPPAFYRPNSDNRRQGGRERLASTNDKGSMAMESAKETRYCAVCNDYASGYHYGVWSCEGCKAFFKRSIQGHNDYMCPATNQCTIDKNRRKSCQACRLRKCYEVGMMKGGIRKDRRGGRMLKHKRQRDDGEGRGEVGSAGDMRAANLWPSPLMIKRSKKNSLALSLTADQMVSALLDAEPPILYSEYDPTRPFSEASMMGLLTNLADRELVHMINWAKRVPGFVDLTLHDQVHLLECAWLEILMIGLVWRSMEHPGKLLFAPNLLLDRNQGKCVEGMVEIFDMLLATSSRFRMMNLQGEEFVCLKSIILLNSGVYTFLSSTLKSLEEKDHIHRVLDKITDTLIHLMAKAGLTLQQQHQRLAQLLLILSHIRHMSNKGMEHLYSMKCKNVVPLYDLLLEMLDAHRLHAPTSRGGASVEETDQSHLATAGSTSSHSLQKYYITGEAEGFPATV
Thyrotropin receptor (Homo sapiens), sequence (P16473 whole entry, looked up): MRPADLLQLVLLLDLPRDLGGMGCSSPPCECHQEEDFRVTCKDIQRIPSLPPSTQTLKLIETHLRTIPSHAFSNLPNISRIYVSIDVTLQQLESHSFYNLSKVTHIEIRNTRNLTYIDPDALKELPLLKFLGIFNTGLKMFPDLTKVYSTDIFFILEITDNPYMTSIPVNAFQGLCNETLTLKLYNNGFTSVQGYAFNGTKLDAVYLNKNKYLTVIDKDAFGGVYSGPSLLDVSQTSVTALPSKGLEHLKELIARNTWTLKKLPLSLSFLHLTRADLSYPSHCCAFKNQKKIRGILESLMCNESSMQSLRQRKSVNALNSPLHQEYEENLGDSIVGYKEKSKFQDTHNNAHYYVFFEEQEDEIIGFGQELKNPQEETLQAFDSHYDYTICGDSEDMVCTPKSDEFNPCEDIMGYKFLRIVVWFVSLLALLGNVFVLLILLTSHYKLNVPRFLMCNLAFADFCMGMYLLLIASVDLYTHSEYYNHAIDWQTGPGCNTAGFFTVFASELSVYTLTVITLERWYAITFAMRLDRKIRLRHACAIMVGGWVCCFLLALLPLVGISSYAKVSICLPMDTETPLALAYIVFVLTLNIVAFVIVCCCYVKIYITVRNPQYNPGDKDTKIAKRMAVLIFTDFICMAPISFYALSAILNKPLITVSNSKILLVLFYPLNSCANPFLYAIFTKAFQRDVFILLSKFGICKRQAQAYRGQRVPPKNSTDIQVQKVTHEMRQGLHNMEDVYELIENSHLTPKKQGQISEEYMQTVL

O=C1C(c2[nH]c3ccc(S(=O)(=O)O)cc3c2O)=Nc2ccc(S(=O)(=O)O)cc21
inactive: [1] | [2] | [3] | [4] | [5]

O=C(c1ccc(O)c(O)c1)c1ccc(O)cc1O
active: [1] 2.43 µM | [2] 1.37 µM | [6] 68.5 µM
inactive: [5]

C/C=C/C=C/COC(=O)C(C)C
active: [1] 30.6 µM
inactive: [2] | [4] | [5] | [7] | [8]

O=[N+]([O-])c1ccc(F)c(Cl)c1
inactive: [1] | [2] | [3] | [6] | [5] | [7] | [8]

CC(C)(C)c1csc(-c2cc3cc(OCc4ccccc4CC(=O)O)ccc3o2)n1
inactive: [1] | [2] | [9] | [7]
active: [4] 4.86 µM

Cc1c(C)c([N+](=O)[O-])c(C(C)(C)C)c([N+](=O)[O-])c1C
inactive: [1] | [2] | [6] | [4] | [5] | [9] | [7] | [8]

O=C(O)[C@H](O)[C@@H](O)[C@H](O[C@@H]1O[C@H](CO)[C@H](O)[C@H](O)[C@H]1O)[C@H](O)CO
inactive: [1] | [2] | [3] | [6] | [9] | [7] | [8]

C[Si](Cl)(c1ccccc1)c1ccccc1
inactive: [1] | [2] | [6] | [4] | [9] | [7] | [8]

COc1ccc(NC(=O)CC(C)=O)cc1
inactive: [1] | [2] | [3] | [6] | [4] | [7] | [8]

CCCCCCCCCCCCOC(=O)c1ccc(O)cc1
inactive: [1] | [2] | [6] | [4] | [10] | [5] | [9]

Oc1cc(Cl)cc(Cl)c1Cl
active: [1] 31.4 µM | [4] 31.4 µM
inactive: [2] | [5] | [9] | [7] | [8]

Cc1cccc(C)c1NC(=O)c1ccc(N)cc1
inactive: [1] | [2] | [3] | [6] | [10] | [5] | [9] | [7] | [8]

CC(C(=O)O)c1ccc2c(c1)[nH]c1ccc(Cl)cc12 (stereo not given)
active: [4] 29.8 µM
inactive: [1] | [2] | [3] | [6] | [9] | [7]

CC1(C)[C@@H](O)CC[C@]2(C)[C@H]3C(=O)C=C4[C@@H]5C[C@@](C)(C(=O)O)CC[C@]5(C)CC[C@@]4(C)[C@]3(C)CC[C@@H]12
inactive: [1] | [2] | [6] | [10] | [5] | [7]

CC(=O)CC(=O)Nc1ccc(S(=O)(=O)O)cc1
inactive: [1] | [2] | [3] | [6] | [4] | [9] | [8]

O=C1NC(=O)[C@@H]2CC=CC[C@H]12
inactive: [1] | [2] | [3] | [6] | [7] | [8]
active: [4] 27.3 µM

CN1CCCCC1CCN1c2ccccc2Sc2ccc(S(C)=O)cc21 (stereo not given)
inactive: [2] | [9] | [7]
active: [1] 2.66 µM

CC1=Nc2ccccc2C1(C)C
inactive: [1] | [2] | [7]

CC(=O)OCC=C(C)C
inactive: [1] | [3] | [6] | [4] | [10] | [5] | [9] | [7] | [8]

O=[N+]([O-])c1ccc(O)cc1C(F)(F)F
inactive: [1] | [2] | [5] | [7] | [8]
active: [6] 30.6 µM

O=C1CCc2cc(OCCCCc3nnnn3C3CCCCC3)ccc2N1
active: [1] 10.6 µM
inactive: [2] | [6] | [4] | [9] | [7] | [8]

CCN(CC)C(=O)c1cc(S(=O)(=O)Cc2ccccc2)c(N2CCC(c3ccccc3)CC2)cc1N(CC)CCN(C)C
active: [1] 6.78 µM | [3] 21.4 µM | [4] 19.1 µM | [5] 19.1 µM
inactive: [2] | [7]

O=c1[nH]c(=O)n([C@H]2C[C@H](O)[C@@H](CO)O2)cc1F
active: [4] 0.15 µM
inactive: [1] | [2] | [6] | [7] | [8]

CN(C)[C@@H](CCOc1cccc2ccccc12)c1ccccc1
inactive: [10] | [9] | [7] | [8]
active: [1] 29.8 µM | [3] 29.8 µM | [6] 29.8 µM | [4] 23.7 µM

CCCCC(CC)CN1CN(CC(CC)CCCC)CC(C)(N)C1 (stereo not given)
active: [6] 21.1 µM | [8] 21.1 µM
inactive: [1] | [2] | [3] | [10] | [5] | [9] | [7]

Cc1ccc(N/N=c2\c(=O)cc/c(=N\Nc3ccc(S(=O)(=O)O)cc3)c2=O)c(C)c1
inactive: [1] | [2] | [3] | [5] | [9] | [7] | [8]
active: [6] 27.3 µM

COc1cccc2c1C(=O)c1c(O)c3c(c(O)c1C2=O)C[C@@](O)(C(C)=O)C[C@@H]3O[C@H]1C[C@H](N)[C@H](O)[C@H](C)O1
active: [1] 0.0194 µM | [3] 4.22 µM | [6] 30.8 µM and 11.9 µM
77.4 µM (active) and inactive: [4]
inactive: [5]

O=S(=O)(O)c1ccc(Nc2nc(Nc3ccc(/C=C/c4ccc(Nc5nc(Nc6ccc(S(=O)(=O)O)cc6)nc(N(CCO)CCO)n5)cc4S(=O)(=O)O)c(S(=O)(=O)O)c3)nc(N(CCO)CCO)n2)cc1
inactive: [1] | [6] | [4] | [10] | [5] | [9] | [7] | [8]

CC(CCc1ccccc1)NCC(O)c1ccc(O)c(C(N)=O)c1 (stereo not given)
active: [1] 30.6 µM
inactive: [3] | [6] | [9]

OC[C@H]1O[C@H](O[C@H]2O[C@H](CO)[C@@H](O)[C@H](O)[C@H]2O)[C@H](O)[C@@H](O)[C@@H]1O
inactive: [1] | [6] | [4] | [10] | [5] | [7]

— PubChem BioAssay (Tox21)
